About 7,900 targets were measured; listed, in parts, are those with a hit and a random draw of the rest. About 0.6% of all pairs of compound and target were hits.
Columns and labels:
Assay in all cases: log2 fold change, soluble protein after heating vs DMSO (PISA); higher = thermal stabilisation; K562 cells, 10 uM, 30 min; active = over 0.2 and 3.5 SD of the protein, either way, in both replicates (recomputed)
[1] = compound: CC1=C(C=C(C=C1)NC(=O)C2=CC(=CC=C2)C(C)(C)C#N)NC3=CC4=C(C=C3)N=CN(C4=O)C
Method in brief: (§1)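 For each measurement, 10 μM compound was applied for 30 min to K562 cells at 2×10^6 cells/mL. Aliquots were heated for 3 min across 48°C-58°C, pooled, and extracted in PBS with 0.5% NP-40 at 4°C; the supernatant after 21,000xg for 90 min was soluble protein. This was quantified by TMTpro 16plex LC-MS/MS with channel sums equalised, and thermal stability was reported relative to control samples from duplicates, on a log2 fold-change scale.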

[2] = compound: CC1=C(C=C(C=C1)NC(=O)C2=CC(=CC=C2)N(C)C)NC(=O)C3=CC=C(C=C3)O
Method in brief: as §1

[3] = compound: CC1=CC=C(C=C1)SC2=C3C=C(SC3=CN=C2)C(=O)N
Method in brief: as §1

[4] = compound: CC1=NC(=CC=C1)C2=C(N=C(N2)C(C)(C)C)C3=CC4=NC=CN=C4C=C3
Method in brief: as §1

[5] = compound: CCCCN(Cc1ccc(C(=O)NO)cc1)C(=O)Nc1ccccc1 [Nexturastat A]
Method in brief: as §1

[6] = compound: CCCS(=O)(=O)Nc1ccc(F)c(C(=O)c2c[nH]c3ncc(-c4ccc(Cl)cc4)cc23)c1F [vemurafenib]
Method in brief: as §1

[7] = compound: CCCS(=O)(=O)Nc1ccc(F)c(C(=O)c2c[nH]c3ncc(Cl)cc23)c1F
Method in brief: as §1

[8] = compound: CCCc1cc(C)[nH]c(=O)c1CNC(=O)c1cc(-c2ccnc(N3CCN(C)CC3)c2)cc2c1cnn2C(C)C
Method in brief: as §1

[9] = compound: CCN(CC)Cc1ccc2cc(COC(=O)Nc3ccc(C(=O)NO)cc3)ccc2c1 [givinostat]
Method in brief: as §1

[10] = compound: CCN(CCCOc1ccc2c(Nc3cc(CC(=O)Nc4cccc(F)c4)[nH]n3)ncnc2c1)CCOP(=O)(O)O [barasertib]
Method in brief: as §1

[11] = compound: CC[C@@H]1C(=O)N(C)c2cnc(Nc3ccc(C(=O)N[C@H]4CC[C@H](N5CCN(CC6CC6)CC5)CC4)cc3OC)nc2N1C(C)C [volasertib]
Method in brief: as §1

[12] = compound: CC[C@H](C)N1C=C(C2=C(C=C(C=C21)C3=CN=C(C=C3)N4CCNCC4)C(=O)NCC5=C(C=C(NC5=O)C)C)C
Method in brief: as §1

[13] = compound: CC[C@H](C)[C@@H](C(=O)N[C@@H]([C@@H](C)O)C(=O)N[C@@H](CC(C)C)C(=O)[C@]1(CO1)C)NC(=O)[C@H]([C@@H](C)CC)N(C)C(=O)C [epoxomicin]
Method in brief: as §1

[14] = compound: CCn1c(C(=O)N(C2CC2)C2CC2)cc2c3c(ncn3C)c(Nc3cc(C)n(C)n3)nc21
Method in brief: as §1

[15] = compound: CCn1cc(-c2ccnc3[nH]c(-c4cccc(CN(C)C)c4)cc23)c(-c2ccc(NC(=O)N(C)C)cc2)n1
Method in brief: as §1

[16] = compound: CN(C)CC(=O)Nc1ccc2[nH]c(=O)c3ccccc3c2c1
Method in brief: as §1

[17] = compound: CN(CCOC1=CC=C(C=C1)C[C@H]2C(=O)NC(=O)S2)C3=CC=CC=N3 (racemic) [rosiglitazone]
Method in brief: as §1

[18] = compound: CN1C2=C(C3=C1C(=O)N(N=C3)CC4=CC(=CC=C4)N)SC(=C2)S(=O)C
Method in brief: as §1

[19] = compound: CN1CCC(CNc2ccc3ncc(-c4cccc(OC(F)(F)F)c4)n3n2)CC1
Method in brief: as §1

[20] = compound: CC[C@@H]1C(=O)N(C)c2cnc(Nc3ccc(C(=O)NC4CCN(C)CC4)cc3OC)nc2N1C1CCCC1
Method in brief: as §1

Measured: log2 fold change

PKN2 (UniProt Q16513)
Sequence of UniProt Q16513 (Q16513 whole entry, looked up): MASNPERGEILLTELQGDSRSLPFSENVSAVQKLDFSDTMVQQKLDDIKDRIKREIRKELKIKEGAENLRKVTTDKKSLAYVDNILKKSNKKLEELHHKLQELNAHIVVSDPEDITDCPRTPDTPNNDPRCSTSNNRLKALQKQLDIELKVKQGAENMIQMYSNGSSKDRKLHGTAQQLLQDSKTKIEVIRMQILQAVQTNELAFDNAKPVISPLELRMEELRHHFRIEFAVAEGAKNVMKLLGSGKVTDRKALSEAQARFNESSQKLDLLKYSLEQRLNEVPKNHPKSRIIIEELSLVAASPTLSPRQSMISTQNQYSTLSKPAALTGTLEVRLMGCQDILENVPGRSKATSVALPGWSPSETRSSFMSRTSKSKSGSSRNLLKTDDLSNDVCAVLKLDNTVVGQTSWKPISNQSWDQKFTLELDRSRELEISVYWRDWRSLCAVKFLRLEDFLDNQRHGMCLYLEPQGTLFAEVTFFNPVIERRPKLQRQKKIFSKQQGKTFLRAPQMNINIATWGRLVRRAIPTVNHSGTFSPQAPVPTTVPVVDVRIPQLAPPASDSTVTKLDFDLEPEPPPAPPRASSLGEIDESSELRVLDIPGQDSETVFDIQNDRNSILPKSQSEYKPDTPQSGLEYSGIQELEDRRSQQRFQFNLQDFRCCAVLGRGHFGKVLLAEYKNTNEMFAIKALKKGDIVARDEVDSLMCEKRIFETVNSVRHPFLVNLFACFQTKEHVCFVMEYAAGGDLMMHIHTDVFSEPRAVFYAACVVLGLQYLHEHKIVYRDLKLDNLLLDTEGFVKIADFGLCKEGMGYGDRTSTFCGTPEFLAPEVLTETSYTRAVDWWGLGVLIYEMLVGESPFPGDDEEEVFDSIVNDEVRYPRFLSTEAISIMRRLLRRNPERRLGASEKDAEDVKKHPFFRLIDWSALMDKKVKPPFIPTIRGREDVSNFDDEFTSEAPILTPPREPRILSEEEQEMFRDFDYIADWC
inactive: [1] 0.104 | [2] -0.005 | [3] 0.018 | [4] -0.012 | [5] 0.042 | [6] 0.05 | [7] 0.086 | [8] 0.032 | [9] 0.034 | [10] 0.106 | [11] -0.135 | [12] 0.159 | [13] -0.027 | [14] -0.197 | [15] -0.046 | [16] 0.009 | [17] 0.026 | [18] 0.027
active: [19] -0.288

PGK2 (UniProt P07205)
Sequence of UniProt P07205 (P07205 whole entry, looked up): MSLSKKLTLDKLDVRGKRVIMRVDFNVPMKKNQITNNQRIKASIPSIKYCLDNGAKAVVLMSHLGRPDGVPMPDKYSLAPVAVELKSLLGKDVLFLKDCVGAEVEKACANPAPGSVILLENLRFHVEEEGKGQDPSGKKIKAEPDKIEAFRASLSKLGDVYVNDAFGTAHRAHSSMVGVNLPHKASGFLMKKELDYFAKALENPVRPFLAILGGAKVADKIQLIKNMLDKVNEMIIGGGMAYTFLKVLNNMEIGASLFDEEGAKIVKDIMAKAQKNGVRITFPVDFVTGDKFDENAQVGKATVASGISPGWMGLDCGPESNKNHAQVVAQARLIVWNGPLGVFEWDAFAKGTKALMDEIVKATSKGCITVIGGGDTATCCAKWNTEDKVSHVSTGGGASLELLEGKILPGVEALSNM
inactive: [1] 0.019 | [2] 0.058 | [3] -0.075 | [4] 0.05 | [5] 0.039 | [6] -0.084 | [7] -0.051 | [8] -0.006 | [10] -0.046 | [20] 0.054 | [11] 0.123 | [12] -0.028 | [13] -0.037 | [15] 0.123 | [16] -0.112 | [17] 0.023 | [18] -0.059 | [19] 0.06

PATL1 (UniProt Q86TB9)
Sequence of UniProt Q86TB9 (Q86TB9 whole entry, looked up): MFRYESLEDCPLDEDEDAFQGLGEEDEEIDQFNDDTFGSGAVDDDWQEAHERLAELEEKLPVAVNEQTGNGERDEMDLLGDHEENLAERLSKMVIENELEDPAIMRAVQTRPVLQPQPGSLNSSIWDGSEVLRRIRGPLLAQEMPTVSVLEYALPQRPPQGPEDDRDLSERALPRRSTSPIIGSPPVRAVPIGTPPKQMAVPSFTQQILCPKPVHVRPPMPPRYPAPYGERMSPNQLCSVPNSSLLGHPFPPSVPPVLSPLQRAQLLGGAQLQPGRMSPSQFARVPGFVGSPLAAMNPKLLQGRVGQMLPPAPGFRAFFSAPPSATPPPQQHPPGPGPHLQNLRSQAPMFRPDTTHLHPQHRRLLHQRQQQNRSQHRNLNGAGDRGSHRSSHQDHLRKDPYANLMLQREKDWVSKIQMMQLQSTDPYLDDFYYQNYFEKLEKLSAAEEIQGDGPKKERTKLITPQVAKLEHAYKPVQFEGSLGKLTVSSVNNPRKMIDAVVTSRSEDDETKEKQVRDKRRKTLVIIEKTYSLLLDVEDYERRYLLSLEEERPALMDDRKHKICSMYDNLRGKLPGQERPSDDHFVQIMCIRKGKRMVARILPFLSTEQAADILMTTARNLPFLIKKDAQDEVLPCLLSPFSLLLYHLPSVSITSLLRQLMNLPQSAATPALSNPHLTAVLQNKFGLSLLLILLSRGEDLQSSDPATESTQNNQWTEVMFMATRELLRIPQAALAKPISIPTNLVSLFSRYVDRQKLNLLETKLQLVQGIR
inactive: [1] 0.038 | [2] 0.031 | [3] -0.025 | [4] -0.064 | [5] 0.123 | [6] -0.118 | [7] 0.005 | [8] 0.1 | [9] 0.039 | [10] 0.014 | [20] 0.109 | [11] 0.013 | [13] -0.041 | [14] -0.022 | [15] 0.051 | [16] 0.007 | [17] 0.078 | [18] 0.104
active: [19] -0.445

PNPLA4 (UniProt P41247)
Sequence of UniProt P41247 (P41247 whole entry, looked up): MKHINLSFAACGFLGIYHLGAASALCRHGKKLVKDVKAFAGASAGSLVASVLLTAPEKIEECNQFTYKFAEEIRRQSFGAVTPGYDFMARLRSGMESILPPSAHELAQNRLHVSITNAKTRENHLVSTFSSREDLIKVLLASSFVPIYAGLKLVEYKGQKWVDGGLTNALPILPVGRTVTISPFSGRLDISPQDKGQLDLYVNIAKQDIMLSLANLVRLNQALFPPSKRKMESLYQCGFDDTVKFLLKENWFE
active: [9] 1.1
inactive: [1] 0.418 | [2] -0.04 | [3] 0.409 | [4] 0.273 | [6] -0.093 | [7] -0.025 | [8] -0.277 | [10] 0.042 | [20] -0.152 | [11] -0.093 | [12] -0.039 | [14] -0.083 | [16] -0.004 | [17] -0.081 | [18] 0.126

PRKD2 isoform 3 (UniProt Q9BZL6)
Sequence of UniProt Q9BZL6 (Q9BZL6 whole entry, looked up): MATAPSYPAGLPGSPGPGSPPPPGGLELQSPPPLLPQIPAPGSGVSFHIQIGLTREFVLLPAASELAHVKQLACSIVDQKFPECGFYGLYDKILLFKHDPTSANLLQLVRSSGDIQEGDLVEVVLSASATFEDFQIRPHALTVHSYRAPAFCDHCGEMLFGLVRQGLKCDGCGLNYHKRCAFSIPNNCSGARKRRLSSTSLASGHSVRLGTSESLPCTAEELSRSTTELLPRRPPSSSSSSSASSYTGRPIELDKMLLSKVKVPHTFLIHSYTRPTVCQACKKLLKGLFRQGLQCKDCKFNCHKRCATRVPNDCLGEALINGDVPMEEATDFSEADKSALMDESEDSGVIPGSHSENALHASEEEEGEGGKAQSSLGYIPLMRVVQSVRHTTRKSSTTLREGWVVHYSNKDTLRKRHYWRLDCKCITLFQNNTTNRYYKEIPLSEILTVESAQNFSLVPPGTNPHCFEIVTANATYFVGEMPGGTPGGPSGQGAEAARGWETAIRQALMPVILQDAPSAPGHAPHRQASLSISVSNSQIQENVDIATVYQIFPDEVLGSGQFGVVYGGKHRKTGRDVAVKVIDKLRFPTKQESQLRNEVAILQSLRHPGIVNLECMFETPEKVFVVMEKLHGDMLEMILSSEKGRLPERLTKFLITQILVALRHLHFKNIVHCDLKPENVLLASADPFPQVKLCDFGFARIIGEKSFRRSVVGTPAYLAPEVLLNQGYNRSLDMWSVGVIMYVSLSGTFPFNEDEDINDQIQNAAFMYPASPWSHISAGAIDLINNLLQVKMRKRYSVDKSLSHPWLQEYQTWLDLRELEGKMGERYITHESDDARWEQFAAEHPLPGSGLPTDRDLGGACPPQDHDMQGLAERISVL
inactive: [1] 0.296 | [2] -0.26 | [3] 0.117 | [4] 0.028 | [5] 0.006 | [6] 0.024 | [7] 0.058 | [8] 0.083 | [9] -0.009 | [10] 0.093 | [12] 0.149 | [13] 0.049 | [14] 0.005 | [15] -0.089 | [16] 0.042 | [17] 0.144 | [18] 0.056 | [19] -0.316
active: [11] -0.674

POLR2G (UniProt P62487)
inactive: [1] 0.025 | [2] -0.033 | [3] 0.059 | [4] 0.057 | [5] -0.015 | [6] -0.022 | [7] 0.009 | [8] -0.038 | [9] -0.094 | [10] -0.019 | [20] 0.215 | [11] 0.276 | [12] -0.075 | [13] 0.054 | [14] 0.06 | [15] -0.003 | [16] 0.02 | [17] -0.01 | [18] 0.002 | [19] 0.081

PMPCB (UniProt O75439)
Sequence of UniProt O75439 (O75439 whole entry, looked up): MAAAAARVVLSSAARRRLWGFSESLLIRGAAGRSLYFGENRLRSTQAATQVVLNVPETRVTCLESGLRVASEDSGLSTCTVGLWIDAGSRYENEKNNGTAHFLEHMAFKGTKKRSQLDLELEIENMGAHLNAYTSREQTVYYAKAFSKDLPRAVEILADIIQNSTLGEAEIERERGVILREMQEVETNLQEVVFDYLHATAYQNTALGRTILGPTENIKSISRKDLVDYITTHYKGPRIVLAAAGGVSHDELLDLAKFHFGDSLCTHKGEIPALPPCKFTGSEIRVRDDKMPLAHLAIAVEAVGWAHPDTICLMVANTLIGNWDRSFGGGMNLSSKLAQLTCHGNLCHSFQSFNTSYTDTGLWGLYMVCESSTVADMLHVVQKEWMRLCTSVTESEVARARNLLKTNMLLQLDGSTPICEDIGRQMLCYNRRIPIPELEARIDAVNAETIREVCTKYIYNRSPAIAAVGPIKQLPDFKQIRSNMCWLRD
inactive: [1] 0.012 | [2] -0.063 | [3] -0.009 | [4] 0.03 | [5] -0.07 | [6] 0.06 | [7] -0.019 | [8] -0.015 | [9] -0.042 | [10] 0.01 | [20] 0.008 | [11] 0.138 | [12] 0.038 | [13] 0.022 | [14] -0.017 | [15] -0.125 | [16] 0.032 | [17] 0.002 | [18] -0.084 | [19] 0.098

PARP1 (UniProt P09874)
inactive: [1] 0.116 | [2] -0.149 | [3] 0.071 | [4] 0.107 | [5] -0.13 | [6] 0.112 | [7] 0.145 | [9] 0.045 | [10] 0.122 | [20] -0.233 | [12] 0.162 | [13] 0.1 | [14] -0.088 | [15] 0.302 | [17] 0.086 | [18] 0.027 | [19] -0.146
active: [8] 0.555 | [11] -0.57

PRG4 (UniProt Q92954)
inactive: [1] -0.099 | [2] 0.034 | [4] 0.106 | [5] -0.007 | [6] 0.008 | [8] -0.069 | [9] 0.102 | [10] -0.023 | [20] 0.073 | [12] -0.18 | [13] -0.294 | [14] 0.053 | [15] 0.075 | [16] -0.239 | [17] 0.085 | [18] 0.015 | [19] -0.228

PTK2B (UniProt Q14289)
inactive: [1] -0.09 | [2] 0 | [3] 0.06 | [4] -0.008 | [5] 0.217 | [6] -0.129 | [7] 0 | [8] 0.06 | [9] 0.421 | [10] 0.031 | [12] -0.244 | [13] -0.012 | [14] -0.198 | [15] -0.141 | [16] 0.017 | [17] 0.165 | [18] 0.082 | [19] -0.051
active: [11] -1.28

PI4K2B (UniProt Q8TCG2)
inactive: [1] -0.082 | [2] -0.002 | [4] -0.013 | [6] 0.059 | [8] 0.144 | [9] 0.019 | [10] 0.146 | [20] -0.147 | [12] -0.039 | [14] -0.057 | [15] 0.045 | [16] -0.024 | [17] 0.004 | [18] 0.079 | [19] -0.1

PHKA1 (UniProt P46020)
inactive: [1] -0.027 | [2] -0.155 | [3] -0.062 | [4] -0.033 | [5] 0.047 | [7] 0.019 | [8] 0.076 | [9] -0.024 | [10] -0.133 | [20] 0.042 | [11] -0.367 | [12] 0.076 | [13] -0.039 | [14] -0.019 | [15] 0.143 | [17] -0.038 | [18] 0.112 | [19] -0.045

POM121 (UniProt Q96HA1)
inactive: [1] -0.045 | [2] -0.032 | [3] -0.056 | [4] -0.074 | [5] 0.117 | [6] -0.039 | [7] 0.007 | [9] 0.119 | [10] 0.111 | [20] -0.017 | [11] -0.027 | [12] 0.056 | [13] -0.062 | [14] -0.037 | [15] 0.03 | [16] -0.071 | [17] 0.001 | [18] 0.137 | [19] -0.149

PIK3CD (UniProt O00329)
inactive: [1] 0.042 | [2] 0.079 | [3] 0.018 | [4] -0.04 | [5] -0.1 | [6] -0.051 | [7] -0.156 | [9] -0.013 | [10] 0.096 | [20] -0.069 | [11] -0.036 | [13] -0.076 | [14] -0.229 | [16] -0.059 | [17] 0.288 | [18] 0

PPP1R12C (UniProt Q9BZL4)
inactive: [1] -0.048 | [2] 0.027 | [3] 0.124 | [5] 0.154 | [6] -0.023 | [7] 0.265 | [8] 0.04 | [9] 0.089 | [10] 0.112 | [20] 0.029 | [11] -0.027 | [12] 0.204 | [13] -0.102 | [14] -0.094 | [15] -0.116 | [16] -0.03 | [17] -0.031 | [18] 0.013 | [19] 0.029

PKM isoform 2 (UniProt P14618)
Sequence of UniProt P14618 (P14618 whole entry, looked up): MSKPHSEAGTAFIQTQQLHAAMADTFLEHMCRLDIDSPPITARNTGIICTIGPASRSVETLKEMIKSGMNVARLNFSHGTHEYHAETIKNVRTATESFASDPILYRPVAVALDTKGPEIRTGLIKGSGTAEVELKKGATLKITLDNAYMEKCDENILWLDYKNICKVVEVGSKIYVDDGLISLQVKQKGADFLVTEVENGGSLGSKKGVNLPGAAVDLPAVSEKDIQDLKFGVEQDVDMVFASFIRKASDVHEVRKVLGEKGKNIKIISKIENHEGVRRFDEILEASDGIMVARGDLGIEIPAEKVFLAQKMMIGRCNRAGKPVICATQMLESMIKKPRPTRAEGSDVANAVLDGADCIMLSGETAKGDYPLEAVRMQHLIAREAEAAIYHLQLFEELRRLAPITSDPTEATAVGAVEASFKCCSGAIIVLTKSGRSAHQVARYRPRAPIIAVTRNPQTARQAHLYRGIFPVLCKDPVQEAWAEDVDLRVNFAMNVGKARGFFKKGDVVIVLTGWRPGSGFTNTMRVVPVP
inactive: [1] -0.13 | [2] -0.082 | [3] 0.049 | [4] 0.033 | [5] 0.267 | [6] 0.088 | [7] 0.094 | [8] 0.056 | [10] -0.005 | [20] 0 | [11] 0.091 | [12] 0.018 | [13] 0.29 | [15] -0.006 | [16] 0.053 | [17] -0.1 | [18] -0.184 | [19] -0.046

PNN (UniProt Q9H307)
Sequence of UniProt Q9H307 (Q9H307 whole entry, looked up): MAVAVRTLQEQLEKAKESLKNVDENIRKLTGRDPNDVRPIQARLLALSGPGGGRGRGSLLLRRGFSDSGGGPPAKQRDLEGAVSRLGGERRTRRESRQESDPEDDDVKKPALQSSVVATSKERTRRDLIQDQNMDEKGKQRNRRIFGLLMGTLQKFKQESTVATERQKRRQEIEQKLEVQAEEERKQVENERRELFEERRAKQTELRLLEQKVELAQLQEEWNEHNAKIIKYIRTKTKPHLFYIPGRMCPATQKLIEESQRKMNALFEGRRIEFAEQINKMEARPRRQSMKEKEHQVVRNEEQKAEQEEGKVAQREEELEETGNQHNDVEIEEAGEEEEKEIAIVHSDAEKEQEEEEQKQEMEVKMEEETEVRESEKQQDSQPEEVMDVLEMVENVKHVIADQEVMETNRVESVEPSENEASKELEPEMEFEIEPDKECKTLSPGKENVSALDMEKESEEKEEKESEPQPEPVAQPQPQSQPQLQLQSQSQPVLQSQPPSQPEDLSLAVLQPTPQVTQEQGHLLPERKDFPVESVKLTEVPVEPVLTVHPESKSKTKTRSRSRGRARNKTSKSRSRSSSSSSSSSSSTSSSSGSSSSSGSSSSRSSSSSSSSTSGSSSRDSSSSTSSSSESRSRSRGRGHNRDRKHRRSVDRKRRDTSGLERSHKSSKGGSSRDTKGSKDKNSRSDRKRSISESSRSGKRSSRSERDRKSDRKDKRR
inactive: [1] -0.101 | [2] 0.084 | [3] 0.003 | [4] 0.011 | [5] 0.03 | [7] 0.04 | [8] 0.004 | [9] 0.121 | [10] 0.027 | [20] 0.248 | [11] -0.039 | [12] -0.077 | [13] -0.07 | [14] -0.052 | [15] 0.021 | [17] 0.003 | [18] 0.067 | [19] -0.042

PARP16 isoform 3 (UniProt Q8N5Y8)
inactive: [1] 0.066 | [4] 0 | [5] 0.022 | [6] -0.06 | [7] 0.132 | [8] -0.016 | [9] 0.04 | [10] 0.032 | [20] 0.103 | [11] -0.025 | [12] 0.067 | [13] 0.029 | [14] 0.006 | [16] 0.061 | [17] 0.09 | [18] -0.008 | [19] 0.096
active: [3] 0.298 | [15] -0.252

— the supplement of paper PMC10849652
